In the library only some 3.9% were active in any assay of this set; here they are far more common.
BRCA1 expr act: qHTS Assay to Identify Small Molecule Activators of BRCA1 Expression. MCF7-BRCA1-FFLuc reporter, luminescence, 48 h; response scale: scaled: vehicle 0%, 10 µM genistein 100%. Potency, µM (highest dose often 46.1 µM), for inactives: top-dose activation, hits mostly activators. AID 624202, 2012. hit rate 1.1% among 380,000; further: nearly all actives have a fitted effect of over 80% in size
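Compounds are tested at multiple concentrations on MCF7 BRCA1-luciferase reporter cells seeded at 2000 per well; after 48 h, a single luminescence end-point is taken and curves fitted to the normalized data.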
PLK1 PBD inh: qHTS for Inhibitors of PLK1-PDB (polo-like kinase 1 - polo-box domain): Primary Screen | Potency, µM, without a hit: max response, negative = inhibition, hits mostly inhibitors | Serine/threonine-protein kinase PLK1 (Homo sapiens), P53350 | hit rate 2.8% among 360,000 | AID 720504, 2013 | Plk1 PBD binding of FITC phosphopeptide, fluorescence polarization; further: series mostly up to about 57 µM; on the % scale 0 is the no-effect control and ±100 the full control effect; nearly all actives have a fitted effect of over 65% in size
VDR inh: Inhibitors of the vitamin D receptor (VDR): qHTS; hit rate 0.93% among 400,000; VDR-SRC2-3 peptide fluorescence polarization, 2 h; Potency, µM, for the others: max response, negative = inhibition, hits mostly inhibitors; Vitamin D3 receptor (Homo sapiens), P11473; further: on the % scale 0 is the no-effect control and ±100 the full control effect
Target sequence (P11473 whole entry, looked up): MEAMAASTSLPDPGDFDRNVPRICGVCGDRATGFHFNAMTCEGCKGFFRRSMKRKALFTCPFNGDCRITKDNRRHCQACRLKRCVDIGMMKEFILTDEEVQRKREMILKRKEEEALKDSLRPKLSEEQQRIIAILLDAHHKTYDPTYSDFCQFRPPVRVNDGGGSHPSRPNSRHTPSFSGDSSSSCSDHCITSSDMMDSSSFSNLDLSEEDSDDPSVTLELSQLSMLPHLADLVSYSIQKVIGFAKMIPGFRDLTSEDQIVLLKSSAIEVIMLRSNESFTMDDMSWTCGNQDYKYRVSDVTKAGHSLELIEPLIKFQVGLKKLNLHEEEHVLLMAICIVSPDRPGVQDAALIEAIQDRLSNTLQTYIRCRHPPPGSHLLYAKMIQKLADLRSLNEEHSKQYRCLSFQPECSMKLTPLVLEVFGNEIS
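Reagent solutions, kept cold and dark, are dispensed first; compounds are then pinned in at 23 nl, plates briefly spun, and incubated 2 h at ambient temperature. Inhibition of VDR–SRC2-3 peptide binding is read by fluorescence polarization.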
Tb PFK inh: qHTS Assay to Find Inhibitors of T. brucei phosphofructokinase | ATP-dependent 6-phosphofructokinase (Trypanosoma brucei brucei), O15648 | T. brucei PFK, ADP-Glo luminescence | Potency, µM (doses to about 57.5 µM), for the others: at the top dose activity, negative = inhibition, most hits filed as inhibitors | hit rate 0.17% among 330,000;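 further: 0% = uninhibited 1x PFK enzyme wells and -100% = no-enzyme wells; nearly all actives have a fitted effect of over 60% in size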
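Activity is normalized to no-enzyme wells (full inhibition) and 1.25 nM enzyme wells (no inhibition). Reaction: 0.5 mM F6P, 0.1 mM ATP, 45 min RT, ADP-Glo luminescence; concentration-response curves fitted and classed by quality.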
Starred values were filed as active, the others as inactive; ? = inconclusive; nt = not tested or not shown. The call rests on the fitted dose curve; in most records, active means well fitted curve in the direction sought with a large enough effect; inconclusive means small, poorly fitted or top-dose-only effect, or another doubt; inactive means no such curve, though single readings can be large; an effect the other way counts as inactive or inconclusive. Potency means the concentration at half of the fitted maximal effect.

SMILES	BRCA1 expr act	PLK1 PBD inh	VDR inh	Tb PFK inh
COc1ccc(/C=N/N2CCN(C3c4ccccc4-c4ccccc43)CC2)cc1O	-38%	27µM*	-27%	1%
Cc1cc(NC(=O)CCCOc2ccc(Cl)cc2Cl)no1	0%	-2%	0%	3%
Cc1ccc(-n2nc3c(N4CCC(C(=O)NC5CCC(C)CC5)CC4)nnc(C)c3c2C)cc1 (stereo not given)	nt	nt	-6%	nt
O=[N+]([O-])c1cccc(/C=N/Nc2nccnc2Cl)c1	7.9µM*	-3%	6%	-13%
O=C(NC(=S)NC1CCCCCC1)c1cncc(Br)c1	11µM*	-7%	-12%	-10%
CCCSc1nnc(N2C(=O)C(O)=C(C(=O)c3ccco3)C2c2ccccc2F)s1 (stereo not given)	0%	?	?	1%
CC1(C)CC(=O)/C(=N/Nc2ccc(Cl)cc2)CO1	3.5µM*	-3%	-3%	-8%
CCOC(=O)c1sc(NC(=O)c2cc(-c3ccccc3C)nc3ccccc23)c(C#N)c1C	-85%	5.3µM*	-10%	-2%
COc1ccc(N(CC(=O)N/N=C/c2ccc3c(c2)OCO3)S(=O)(=O)c2ccc(NC(C)=O)cc2)cc1	-12%	27µM*	-26%	-4%
C=CCNC(=O)c1cc(Cl)ccn1	-5%	-24%	-2%	-4%
COc1ccc(NC(=S)NC(NC(=O)c2cccc(Cl)c2)C(Cl)(Cl)Cl)c([N+](=O)[O-])c1 (stereo not given)	-95%	-5%	12%	7%
CCCn1cc(S(=O)(=O)c2cc(C)ccc2C)c(=O)c2cc(F)c(N3CCOCC3)cc21	nt	nt	7%	nt
CC(=O)N(C(C)=O)c1ncnc2c1c(-c1ccc(Cl)cc1)nn2C(C)(C)C	-58%	-7%	50µM*	-2%
COc1cccc(-n2c(N)c(-c3nc4ccccc4[nH]3)sc2=S)c1	-19%	27µM*	4%	4%
CN(C)c1ccc(C(CNC(=O)c2ccccc2)N2CCc3ccccc32)cc1 (stereo not given)	nt	nt	15%	nt
COc1ccc(C)cc1Nc1nc2c(S(=O)(=O)c3cc(C)ccc3C)nnn2c2ccsc12	nt	nt	2%	nt
CN(C(=O)CSc1ncnc2sccc12)C1CCS(=O)(=O)C1 (stereo not given)	-13%	-8%	17%	0%
Cc1cccc(N2C(N)=NC(N)=NC23CCCCC3)c1	0%	2.7µM*	-25%	1%
COCC(=O)N1CCC2(CCCN(c3cccc(-c4ccccc4)c3)C2)CC1	nt	nt	50µM*	nt
COc1ccc2c(c1)-c1ccccc1S(=O)(=O)N2C(C)=O	-10%	27µM*	-2%	-9%
COc1ccccc1-c1ccc(C(=O)O)o1	?	-11%	?	8%
CCCCC(CC)C(=O)Nc1ccc(C)c(O)c1 (stereo not given)	-6%	30µM*	?	-12%
Cc1sc(N/N=C/c2cc([N+](=O)[O-])ccc2O)nc1-c1ccccc1	-37%	15µM*	?	-1%
COC(=O)c1cc(-c2ccccc2)sc1NC(=O)CN1C(=O)c2ccccc2C1=O	-2%	12µM*	-27%	1%
CN(CCCN1c2ccccc2CCc2ccccc21)CC(=O)c1ccc(Cl)cc1	nt	nt	40µM*	nt
SMILES	BRCA1 expr act	PLK1 PBD inh	VDR inh	Tb PFK inh
COc1ccc(CN2C(=O)c3ccccc3C2C(=O)NC2CCCC2)c(OC)c1 (stereo not given)	-1%	-4%	-8%	-5%
CC(C)C[C@@H](CNCC(=O)[C@H](Cc1c[nH]c2ccccc12)NC(=O)c1[nH]cnc1C(=O)N[C@H](CN)CC(C)C)NC(=O)c1nc[nH]c1C(=O)N[C@@H](CC(=O)O)C(=O)O	14%	-8%	-16%	nt
O=C(CN1CCN(CC(=O)Nc2ccc3c(c2)OC2(CCCCC2)O3)CC1)Nc1cccc(F)c1	-37%	2%	5%	nt
COC(=O)Cc1cc(C)cc2c(=O)cc(-c3ccoc3)oc12	2%	-31%	14%	nt
COc1cc(C(c2c(C)[nH][nH]c2=O)c2c(C)[nH][nH]c2=O)ccc1OC(C)C	-18%	?	?	-27%
CC(=O)c1ccc(NC(=O)Cn2cc3c(n2)CCCC3)cc1	nt	nt	-1%	nt
Cc1cccc(N2CCN(C(=O)CCS(=O)(=O)c3ccc4c(c3)NC(=O)CO4)CC2)c1C	-5%	12µM*	?	1%
CC1CCc2c(sc(N)c2C(N)=O)C1 (stereo not given)	-6%	27µM*	?	-17%
O=C(C[n+]1ccccc1Br)c1ccc2c(c1)CCCC2	21%	nt	nt	nt
C[C@@H]1CN([C@@H](C)CO)C(=O)c2cc(Br)cnc2O[C@H]1CN(C)C(=O)Nc1ccccc1	7%	-12%	nt	nt
O=C(c1ccco1)N1CCC2(CC1)CN(C(c1ccccc1)c1ccccc1)C2	nt	nt	-11%	nt
COC(=O)CCC(=O)NC(=S)Nc1sc(C)c(C)c1C(N)=O	-72%	-23%	-1%	-3%
CCCS(=O)(=O)Nc1ccc(N2CCCCC2)c(S(=O)(=O)Nc2ccccc2OC)c1	-55%	24µM*	-21%	0%
COc1cccc(Nc2ncnc3sccc23)c1	?	-2%	9%	-12%
Cc1ccccc1Nc1cc(C(=O)NCC2CCCO2)c2ccccc2n1 (stereo not given)	4%	11µM*	?	3%
O=C(NNCc1ccccc1)c1ccccc1	-2%	-3%	-15%	nt
CCCc1cc2c(-c3ccccc3)cc(=O)oc2cc1OCc1ccc(C(=O)O)o1	2%	24µM*	-24%	1%
CCCCNC(=O)C1(C)CCN1C(=O)c1cc(F)ccc1C (stereo not given)	8%	-11%	nt	nt
COc1cc(/C=C2\SC(=O)N(Cc3ccc(Cl)cc3)C2=O)cc([N+](=O)[O-])c1O	-75%	24µM*	-3%	-6%
COc1ccc(C(C)=NOC(=O)c2c(-c3ccccc3Cl)noc2C)cc1CN1CCOCC1	-20%	1%	nt	nt
Cc1ccc(S(=O)(=O)N2[C@@H](c3ccc(F)cc3)C(C(=O)O)=CC[C@H]2c2ccc(C(C)C)cc2)cc1	-9%	?	-13%	6%
CN1CCN(c2ccnc(N(C)CCCCCCN)n2)CC1	-5%	nt	nt	nt
CC12CCC(C)(O1)C1C(=O)N(c3nccs3)C(=O)C12 (stereo not given)	-1%	4%	0%	nt
O=C(c1cnccn1)N1CCC[C@@]2(CCN(c3cccc(-c4ccccc4)c3)C2)C1	nt	nt	28µM*	nt
Cc1cccn2c(=O)c(C=NCc3ccccc3)c(NCCO)nc12	13%	-8%	-6%	3%
SMILES	BRCA1 expr act	PLK1 PBD inh	VDR inh	Tb PFK inh
CN(C(=O)c1cccc(NC(=O)Cc2ccc(NC(=O)C3CCCN(C(=O)c4ccccc4)C3)cc2)c1)C1CCCCC1 (stereo not given)	-15%	-7%	1%	nt
C#CC[N+]1(CC#Cc2ccccc2)CCCCC1	-3%	-2%	1%	-1%
CCCc1nnc(SCC(=O)N2CCOCC2)n1CCCOC	27%	17µM*	-15%	0%
CS(=O)(=O)OCC(O)C(O)COS(C)(=O)=O (stereo not given)	nt	nt	5%	nt
CCN1CCN(CCCN(Cc2ccco2)C(=S)Nc2cc(Cl)ccc2C)CC1	2%	24µM*	-16%	-6%
CC(C)(C)S(=O)(=O)c1cnc(-c2ccc(Cl)cc2)nc1N	2.8µM*	4%	-15%	0%
COc1cc(/C=C(\C#N)c2nc3ccc(C)cc3[nH]2)cc([N+](=O)[O-])c1O	7.1µM*	?	?	12%
O=C(NCc1ccco1)c1ccc(COc2cc(Cl)ccc2Cl)cc1	7.9µM*	-7%	0%	0%
Cc1cc(C)nc(N/N=C/C(Cl)=C/c2ccccc2)n1	10µM*	-9%	-3%	-1%
O=c1c2c3c(sc2ncn1/N=C/c1ccccc1)CCCC3	20µM*	3%	20%	0%
O=C(O)c1cccc2cccc(-c3c4ccc(=O)c(O)c-4oc4c(O)c(O)ccc34)c12	-34%	4.7µM*	?	nt

Source: PubChem (National Center for Advancing Translational Sciences (NCATS))
